Source: PubChem (National Center for Advancing Translational Sciences (NCATS))
uPA surface inh: cell surface uPA generation inhibition; cell surface uPA generation assay, qHTS; Potency, µM (top dose mostly 38.3 µM), for inactives: at the top dose activity change, negative = inhibition, hits mostly inhibitors; 330,000 compounds, 0.31% hits; AID 540303; active means well fitted inhibition curve with a large enough effect; inconclusive means small, poorly fitted or top-dose-only effect; inactive means no such curve, though single readings can be large or run the other way; tested in mouse RAW 264.7 cells; further: on the % scale 0 is the no-effect control and ±100 the full control effect; nearly all actives have a fitted effect of over 55% in size
FLuc modulator: firefly luciferase modulation, counter-screen for miR-21 project; Potency, µM (top dose mostly 57.5 µM), without a hit: at the top dose activity change, negative = inhibition, actives largely listed as inhibitors; AID 588342; purified FLuc, Km substrates, luminescence inhibition; 360,000 compounds, 6.9% hits; P08659;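 further: plate controls were vehicle for no effect and reference inhibitor for full effect; nearly all actives have a fitted effect of over 55% in size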
Target sequence (P08659 whole entry, looked up): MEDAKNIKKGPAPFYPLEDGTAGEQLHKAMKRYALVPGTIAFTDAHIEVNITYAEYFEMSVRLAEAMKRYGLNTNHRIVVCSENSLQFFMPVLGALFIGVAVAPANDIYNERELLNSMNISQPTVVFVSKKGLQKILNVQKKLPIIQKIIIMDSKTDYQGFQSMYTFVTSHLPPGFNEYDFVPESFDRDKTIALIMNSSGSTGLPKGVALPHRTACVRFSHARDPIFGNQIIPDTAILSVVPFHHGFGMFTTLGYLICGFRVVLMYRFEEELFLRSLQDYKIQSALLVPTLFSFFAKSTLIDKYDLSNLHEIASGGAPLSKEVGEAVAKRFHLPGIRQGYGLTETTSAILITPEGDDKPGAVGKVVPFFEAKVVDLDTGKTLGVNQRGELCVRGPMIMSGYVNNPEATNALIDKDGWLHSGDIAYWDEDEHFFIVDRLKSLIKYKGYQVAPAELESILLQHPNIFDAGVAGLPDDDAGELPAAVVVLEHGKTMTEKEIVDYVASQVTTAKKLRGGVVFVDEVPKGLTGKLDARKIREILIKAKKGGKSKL
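Purified P. pyralis luciferase, 10 nM final, with Km-level 10 uM D-luciferin and 10 uM ATP in 50 mM Tris acetate pH 7.5, 10 mM Mg acetate, 0.01% Tween-20, 0.05% BSA; 6-point qHTS titration about 60 µM downward; luminescence read.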
ELG1 genotoxic: induces genotoxicity in HEK293T cells with luciferase-tagged ELG1. 330,000 compounds, 1.3% hits. Potency, µM (series often up to 46 µM), for inactives: at the top dose activity change, positive = activation, hits mostly activators. AID 504466. HEK293T ELG1-luciferase reporter, luminescence, 16 h; further: % of control where 0% means no effect; nearly all actives have a fitted effect of over 60% in size
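After overnight (16 hr) compound treatment at 37 °C, ELG1-luciferase HEK293T cells were lysed with ONE-Glo; luminescence quantified 30 min later at room temperature.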
NPC1 promoter act: NPC1 promoter activation; Huh7 NPC1 promoter luciferase reporter, 24 h; Potency, µM (titrated, usually from 9.22 µM), without a hit: top-dose activation, actives largely listed as activators; 320,000 compounds, 2.4% hits; further: % of control where 0% means no effect; nearly all actives have a fitted effect of over 60% in size
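NPC1 promoter–luciferase Huh7 cells; 24 h compound; luminescence.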
SMN2 splice enh: enhancers of SMN2 splice variant expression. Potency, µM (doses to about 46.1 µM), for the others: at the highest dose activity change, positive = activation, hits mostly activators. 210,000 compounds, 2.8% hits. AID 1458. HEK293 SMN2-luciferase splicing reporter, luminescence, 30-36 h; further: % of control where 0% means no effect; nearly all actives have a fitted effect of over 55% in size
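HEK293 cells carry an SMN2 minigene-luciferase reporter in which exon 7 inclusion puts luciferase in frame. Cells were seeded at 2000 cells/well, attached for 10-12 hours, then exposed to compounds for 30-36 hours at 37C before ONE-Glo luminescence.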
Rab9 prom act: activates the Rab9 promoter | Huh7 Rab9 promoter-luciferase reporter, luminescence, 24 h | Potency, µM (top dose mostly 9.22 µM), for inactives: top-dose activation, negative = inhibition, usual class: activators | 320,000 compounds, 2.8% hits; further: % of control where 0% means no effect; nearly all actives have a fitted effect of over 60% in size
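Promoter activation is measured as luciferase luminescence in Huh7 cells stably transfected with a Rab9 promoter–luciferase construct, following 24 h compound exposure at 37 °C and 10 min reagent incubation at ambient temperature.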
Starred values were filed as active, the others as inactive; ? = inconclusive; . = no result given; [ ] = another dose, or the depositor's remark. The list is not random: actives were taken first. Their share in the collection is about 7.3%. Unless noted, the call rests on the fitted dose curve; in most records, active means well fitted curve in the direction sought with a large enough effect; inconclusive means small, poorly fitted or top-dose-only effect, or another doubt; inactive means no such curve, though single readings can be large; an effect the other way counts as inactive or inconclusive. Potency means the concentration at half of the fitted maximal effect.

SMILES	uPA surface inh	FLuc modulator	ELG1 genotoxic	NPC1 promoter act	SMN2 splice enh	Rab9 prom act
COc1ccccc1/C=N/N(C(C)=O)c1nc(-c2ccc(F)cc2)cs1	1%	0%	?	?	?	6.3µM*
CCOc1ccccc1/C=C/c1nc2ccccc2[nH]c1=O	-10%	-10%	5%	3.2µM*	.	4µM*
C=CCOc1cccc(CNc2cccc(C(=O)O)c2)c1	13%	9.5µM*	16%	?	.	?
CCOCC(=O)N1CCc2ccccc21	8%	1%	-6%	-3%	25%	3%
CCC(=O)N1c2ccc(S(=O)(=O)CCC(=O)Nc3ccc(Br)c(C)c3)cc2CC1C (stereo not drawn)	.	?	.	.	-17%	.
COc1ccc(S(=O)(=O)c2c(O)c3ccc(C(=O)Nc4ccccc4)cc3[nH]c2=O)cc1	3%	?	-1%	-1%	.	-2%
O=C(Cc1csc(NC(=O)c2ccc(F)cc2)n1)NO	-10%	-3%	4%	-7%	1%	18%
CCOCC(=O)Nc1nc2ccc(C)cc2s1	-8%	9.5µM*	?	?	10µM*	1.8µM*
CCc1ccc(-c2cc(C(=O)Nc3ccc(S(=O)(=O)NC(C)=O)cc3)c3ccccc3n2)cc1	-3%	0.54µM*	9%	?	4%	28%
COc1ccc(C(=O)N/C(=C/c2ccc(Cl)cc2)C(=O)Nc2ccc(C(=O)O)cc2)cc1	9%	3%	3%	-3%	.	2%
O=[N+]([O-])c1ccc2nc(-c3ccc(Cl)cc3)[nH]c2c1	?	3µM*	-1%	2µM*	3.2µM*	1.6µM*
CC(C)CCNC(=O)CCCN1C(=O)c2ccccc2Sc2ncccc21	.	2%	.	.	.	.
Cc1ccc(CN2CCCn3nc(C(=O)NCCc4ccccc4Cl)cc3C2=O)cc1	.	-2%	.	.	.	.
CCOC(=O)CCNC(=O)N1CCN(S(=O)(=O)c2ccc3c(ccn3C)c2)CC1	.	0%	.	.	.	.
CCOc1ccc2nc(NC(=O)c3nc(SCc4ccc(C)cc4)ncc3Cl)sc2c1	.	0%	.	.	3%	.
Cn1c(=O)n(C)c2cc(N3CCOCC3)c(NS(=O)(=O)c3cccc(C#N)c3)cc21	.	-12%	.	.	.	.
Cc1cc(NC(=O)C2CC2)ncc1NC(=O)c1ccccn1	0%	?	?	?	?	2.5µM*
O=C(CCc1c[nH]c2ccccc12)OCc1ccc(Br)cc1	-1%	-15%	-10%	-2%	.	6%
COc1ccc(C)cc1NC(=O)c1oc2ccc(S(=O)(=O)N3CCC4(CC3)OCCO4)cc2c1C	.	3%	.	.	.	.
Cc1ccc(NC(=O)C(=O)NCc2ccc(/C=N/NC(=O)c3c(C)nc4ccccn34)o2)cc1	-9%	1.7µM*	2%	-2%	?	-2%
Cc1cccc(/C=c2\s/c(=C\C(=O)C(C)(C)C)[nH]c2=O)c1	-10%	?	-7%	2%	.	16%
COc1ccc(-c2cc(C(=O)Nc3ccc(S(=O)(=O)Nc4onc(C)c4C)cc3)c3ccccc3n2)cc1OC	0%	13µM*	2%	8%	.	9%
COc1ccccc1OCC(=O)Nc1cccc(N(C)S(C)(=O)=O)c1	.	17µM*	2%	12%	14%	0%
COc1cc(C=O)ccc1OCCSc1ccc(C)cc1	-1%	?	16µM*	12%	14%	8%
COc1cccc(-c2cc(C(=O)NC3CCCC3)c3ccccc3n2)c1	-7%	.	.	.	.	.
O=C(Nc1ccc(OC(F)F)c(Cl)c1)c1cccc(OC(F)F)c1	.	19µM*	-8%	12%	-1%	20%
Cc1ccc(CNC(=O)c2cccc(Nc3nc4ccccc4n4nnnc34)c2)cc1	.	-12%	.	.	-1%	.
O=C(COc1ccc2ccccc2c1)Nc1cccc2cccnc12	1%	?	-1%	2%	-15%	5%
